Screens from PubChem.
PvdQ inh: blocks Pseudomonas aeruginosa PvdQ acylase activity. inhibition, % at 10 µM. purified PvdQ acylase, fluorescence plate reader. AID 488965. actives 0.063% (n = 340,000); in the data active = inhibition above about 30%, passing the limit was not always enough
F508del corr: correctors of CFTR F508del function in bronchial epithelial cells; CFBE cells, YFP halide quenching; stimulated with forskolin plus potentiator P3; % fluorescence drop versus neutral controls; activity (quench increase), % at 7.58 µM; actives 0.36% (n = 350,000);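 active = mean added fluorescence quench of at least 8% versus neutral control, with both replicates also reaching 8%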;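 also: cells transiently co-express mutant CFTR-F508del with the halide-sensitive YFP; corrector assay measuring rescue of mutant channel to the surface after 24 h compound exposure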
ERAP1 inh: blocks human ERAP1 aminopeptidase activity. recombinant ERAP1, Leu-AMC fluorescence, 60 min. inhibition, % at 10.7 µM. Q9NZ08. actives 0.15% (n = 340,000);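 active = mean replicate inhibition of at least 30%, or all replicates individually reaching that 30% level; inactive = mean below 30% and not every replicate reaching it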
Target sequence (Q9NZ08 whole entry, looked up): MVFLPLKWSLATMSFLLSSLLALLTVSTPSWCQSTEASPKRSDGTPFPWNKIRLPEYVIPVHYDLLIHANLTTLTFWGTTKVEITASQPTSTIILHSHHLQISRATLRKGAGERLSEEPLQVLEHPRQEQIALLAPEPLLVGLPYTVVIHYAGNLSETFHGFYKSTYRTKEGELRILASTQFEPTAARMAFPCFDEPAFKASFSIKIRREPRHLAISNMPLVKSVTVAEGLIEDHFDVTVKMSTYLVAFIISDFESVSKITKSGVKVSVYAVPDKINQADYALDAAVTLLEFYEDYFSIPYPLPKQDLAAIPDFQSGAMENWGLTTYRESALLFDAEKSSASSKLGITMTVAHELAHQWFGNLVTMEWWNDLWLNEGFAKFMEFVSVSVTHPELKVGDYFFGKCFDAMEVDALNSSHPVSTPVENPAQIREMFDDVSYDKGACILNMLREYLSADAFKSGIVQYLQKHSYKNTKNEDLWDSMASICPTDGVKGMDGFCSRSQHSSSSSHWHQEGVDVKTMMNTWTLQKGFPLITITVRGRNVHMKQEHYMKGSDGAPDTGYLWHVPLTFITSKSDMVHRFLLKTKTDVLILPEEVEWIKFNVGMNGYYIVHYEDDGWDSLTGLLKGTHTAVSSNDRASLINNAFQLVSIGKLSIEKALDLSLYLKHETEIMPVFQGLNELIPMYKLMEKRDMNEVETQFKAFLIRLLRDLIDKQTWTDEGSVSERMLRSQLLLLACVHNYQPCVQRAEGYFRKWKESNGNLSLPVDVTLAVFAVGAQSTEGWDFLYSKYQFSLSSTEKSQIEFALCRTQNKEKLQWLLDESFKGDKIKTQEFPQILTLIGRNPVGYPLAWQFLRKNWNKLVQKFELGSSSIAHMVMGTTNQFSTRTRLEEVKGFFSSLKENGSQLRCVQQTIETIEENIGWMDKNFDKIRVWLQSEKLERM
rRNA inh HTS: inhibits bacterial ribosomal RNA function over humanized ribosomes. E. coli WT GFP vs humanized-ribosome RFP mutants, fluorescence, 24 h; stronger effect = lower value; DMSO median 0, no signal -100. GFP signal change (wild-type ribosome), % (concentration not given with the values). actives 1.6% (n = 350,000). AID 720706;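 active = significant combined selectivity score with lowered wild-type GFP, culture density cut under 30%, mutant RFP and density less affected; inactive = any of these conditions unmet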
ARNT-TACC3 inh: ARNT/TACC3 interaction disruption | Q9Y6A5 | AlphaScreen His-ARNT PAS-B/GST-TACC3 binding, luminescence; TACC3 fragment carries E629A point mutation | inhibition, % at 9.99 µM | actives 0.66% (n = 390,000) | AID 623870;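 active = mean inhibition of replicates at least 50% and at least half of replicates each reaching 50%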
ARNT Alpha ctr-1: interferes with AlphaScreen signal, flagging false ARNT-TACC3 hits; shares compounds with ARNT-TACC3 inh; His-ARNT PASB-GST AlphaScreen artifact counter-screen, luminescence; AC50, µM (doses to about 68 µM); actives 50% (n = 1,200);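 active = every separate test run was called active for a drop in luminescence, with AC50 within twice the top valid dose, actives reach about 71 µM in these data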
ARNT Alpha ctr-2: counter-screen for ARNT-TACC3 inhibitors: AlphaScreen artifacts; actives 70% (n = 45); shares compounds with ARNT-TACC3 inh; Dual-tagged His-ARNT PASB-GST AlphaScreen artifact counter-screen; AC50, µM; AID 720564;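 active = luminescence drop, with half-maximal potency fitted within twice the sample's top valid dose, cut at about 70 µM in these data; inactive = the rest, including signal moving the wrong way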
Hits are given with their value; - = inactive; . = no result shown; + = active, no number. This is a sample that favours compounds with a hit; in the whole collection about 2.1% have one here.

SMILES	PvdQ inh	F508del corr	ERAP1 inh	rRNA inh HTS	ARNT-TACC3 inh	ARNT Alpha ctr-1	others
O=C(N/N=C1/CCS(=O)(=O)c2ccc(F)cc21)c1ccccn1	-	-	-	-	52.1	-
C[C@@H]1CN([C@H](C)CO)C(=O)c2cc(NC(=O)Cc3ccccc3)ccc2O[C@@H](C)CCCCO[C@H]1CN(C)S(=O)(=O)c1cccs1	.	-	.	-	-	.
O=C(Nc1ccccc1)C1Cc2c(-c3ccc(Cl)cc3)ccnc2O1 (stereo not given)	.	-	-	-	.	.
Cc1ccc(-n2cc(CCCCCCCCC(=O)O)nn2)cc1	-	-	-	-	-	.
COc1cc(OC)cc(C(=O)Oc2c(CN3CCOCC3)cc(Cl)c3cccnc23)c1	-	-	-	-	41	-
COc1ccc(NC(=O)Nc2ccc3c(c2)C(=O)N([C@H](C)CO)C[C@H](C)[C@H](CN(C)C(=O)Nc2ccc(C(F)(F)F)cc2)O3)cc1	.	-	-	-	.	.
Cc1ccc(C(=O)Nc2nc(-c3ccccc3)cs2)o1	.	.	.	.	.	.	ARNT Alpha ctr-2=-
O=C(NNC(=S)Nc1ccc(Br)cc1)c1ccccc1	-	-	-	-	-	.
O=C(C[C@@H]1CC[C@H]2[C@@H](COC[C@@H](O)CN2C(=O)c2ccncc2)O1)NCc1cccc(F)c1	.	-	.	-	-	.
C[C@H](CO)N1C[C@H](C)[C@H](CN(C)Cc2cccc(C(=O)O)c2)OCc2cn(nn2)CCCC1=O	.	-	-	-	-	.
Cc1noc(C)c1NC(=O)N(C)C[C@@H]1Oc2ccc(N(C)C)cc2CC(=O)N([C@@H](C)CO)C[C@H]1C	.	-	-	-	-	.
O=c1oc2c3c4c(cc2s1)CCCN4CCC3	-	.	.	.	+	44.1µM
c1ccc(-c2nnc(-c3ccccn3)nc2NCCN2CCOCC2)cc1	.	.	.	.	.	0.83µM
CC(C)C#Cc1cnc2c(c1)C(=O)N([C@H](C)CO)C[C@H](C)[C@H](CN(C)C(=O)Cc1ccncc1)O2	.	-	-	-	-	.
CC(C)(C)C1=CC(=Nc2ccccc2N)C=C(C(C)(C)C)C1=O	-	-	-	-	53.7	1.52µM
O=C(Nc1ccncc1)c1sc2ccccc2c1Cl	-	-	-	-	-	.
Cc1ccc(C2(C)NC(=O)N(CC(=O)Nc3nc(-c4ccccn4)cs3)C2=O)cc1 (stereo not given)	-	10.0	-	-	54	33µM
O=C(CSc1cccc2cccnc12)N/N=C/c1ccncc1	-	-	-	-	62	-
Cc1ccc(C(=O)Nc2nc(-c3ccccn3)cs2)o1	-	-	-	-	60	23µM	ARNT Alpha ctr-2=9.9
CO[C@@H]1CN(C)C(=O)c2ccc(NS(C)(=O)=O)cc2OC[C@H](C)N(C(=O)NC(C)C)C[C@H]1C	.	-	-	-	-	.
CCOC(=O)c1c(C)[nH]c(N=Nc2cccc(C)c2)c1C	-	.	.	.	36.2	21.3µM
Cc1ccc2nc(NNC(=O)c3ccc4c(c3)OCCO4)sc2c1	-	-	-	-	-	.
O=C(COc1ccc(Cl)cc1)Nc1nnc(-c2ccco2)o1	-	-	-	-35	25	-
O=C(CSc1ccc(-c2ccccn2)nn1)Nc1nccs1	-	-	-	-	60.7	60.3µM	ARNT Alpha ctr-2=4.66
Oc1c(CN2CCCCC2)cc(Br)c2cccnc12	-	.	.	.	64	5.6µM
SMILES	PvdQ inh	F508del corr	ERAP1 inh	rRNA inh HTS	ARNT-TACC3 inh	ARNT Alpha ctr-1	others
COc1ccc(NC(=O)c2ccco2)cc1NC(=O)c1cccs1	-	.	.	.	-	.
C=CCn1c(SCC(=O)c2ccc(O)c(O)c2)nnc1-c1cccc(Cl)c1	-	-	-	-	-	.
COC(=O)C1CCN(C(=O)c2ccc(SC)cc2OC)CC1	-	.	.	.	.	.
Cc1cccc(CNc2nc(-c3ccccn3)nnc2-c2ccccc2)c1	.	.	.	.	.	2.08µM
C[C@H](CO)N1C[C@H](C)[C@@H](CN(C)S(=O)(=O)c2ccc(Cl)cc2)Oc2c(NC(=O)Nc3cccc4ccccc34)cccc2C1=O	.	-	-	-	52	24µM
Cc1cccc2nc(-c3ccco3)c(Nc3ccccc3)n12	-	-	-	-	-	.
O=C(NC[C@@H]1[C@H](c2ccccc2)[C@H](CO)N1Cc1ccccn1)C1CCCC1	.	-	.	-	53.1	-
O=C(NCCN1CCOCC1)c1cc(-c2ccccc2)on1	-	.	.	.	-	-
Cc1ccc2nc(-c3ccccn3)c(NC3CCCC3)n2c1	-	-	-	-	61	32µM
CCOc1ccc(/C=C(\C#N)C(=O)c2c(C)[nH]c3ccccc23)cc1OC	-	-	-	-	-	.
Oc1ccc(CNC2CCc3ccccc32)c2cccnc12 (stereo not given)	.	.	.	.	.	3.25µM
O=C(O)c1cn[nH]c1-n1cnnn1	-	.	.	.	60.8	-
COc1cccc(CNC(=O)[C@@H]2[C@@H](CO)[C@@H]3Cn4c(ccc(-c5ccncc5)c4=O)[C@@H]3N2C)c1	.	.	-	-	-	.
OCCN(Cc1cccnc1)Cc1ccccn1	-	-	-	-	69.5	15.4µM
O=C1CCCCN1CCC(=O)N1CCCC(N2CCN(c3cccc(Cl)c3)CC2)C1 (stereo not given)	-	-	-	-	-	.
Cc1ccc(Nc2c(-c3ccccn3)nc3cccc(C)n23)cc1	-	-	-	-	56	20µM
COc1ccccc1CNC(=O)CSc1ccc(-c2ccccn2)nn1	-	-	.	-	72.6	59.5µM
CN(C)C(=O)C[C@H]1C=C[C@H](NC(=O)C2CC2)[C@H](CO)O1	.	-	-	-	-	.
O=C(C[C@@H]1C[C@@H]2c3cc(NC(=O)NC4CCCC4)ccc3O[C@@H]2[C@H](CO)O1)NCc1ccccc1	.	.	.	-	.	.
CCN(CC)c1ccc(C(=C2C=CC(=[N+](CC)CC)C=C2)c2ccc(N(CC)CC)cc2)cc1	-	-	-	.	50	0.7µM
O=C(Oc1c(CN2CCOCC2)cc(Cl)c2cccnc12)c1ccccc1	-	.	-	-	52	-
CCCN(C)C[C@@H]1Oc2ncc(-c3cccc(F)c3)cc2C(=O)N([C@H](C)CO)C[C@@H]1C	.	-	-	-	-	.
O=C(NCCN1CCOCC1)c1cc(-c2ccc(Br)cc2)on1	-	.	.	.	-	.
C=CCNc1nc(-c2ccccn2)nnc1-c1ccccc1	-	.	.	.	103.8	1.34µM
